Measurements from PubChem BioAssay (NCI).
This is part of a sample that, as a whole, favours compounds with a hit. Of some 83,000 tested, about 20% had one in any assay.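 Results are percent growth after 48 hours of single-concentration exposure. 100 means growth as in untreated cells, lower positive values show inhibition; negative values down to -100 show cell death.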 A number with no mark means an inactive call. Active and inactive are the calls of the source. The calls were made as follows: active = growth percent below 10; inactive = the rest.

Legend:
Assay in all cases: NCI-60 one-dose screen, 48 h (100 = growth as untreated, 0 = no growth, -100 = all killed)
Conditions in all cases: 10 µM unless noted
NCI-H23 lung = test system: NCI-H23 lung
NCI-H226 lung = test system: NCI-H226 lung
NCI-H322M lung = test system: NCI-H322M lung
HOP-62 NSCLC = test system: HOP-62 NSCLC
NCI-H460 lung = test system: NCI-H460 lung
HOP-92 NSCLC = test system: HOP-92 NSCLC
A549/ATCC NSCLC = test system: A549/ATCC NSCLC
786-0 renal = test system: 786-0 renal
COLO 205 colon = test system: COLO 205 colon

| Structure (SMILES) | growth (NCI-H23 lung) | growth (NCI-H226 lung) | growth (NCI-H322M lung) | growth (HOP-62 NSCLC) | growth (NCI-H460 lung) | growth (HOP-92 NSCLC) | growth (A549/ATCC NSCLC) | growth (786-0 renal) | growth (COLO 205 colon) |
| --- | --- | --- | --- | --- | --- | --- | --- | --- | --- |
| O=[N+]([O-])c1ccc(NS(=O)(=O)c2ccc(Cl)c(Cl)c2)cc1 | 81.5% | 82.5% | 111% | 82% | 77.7% | -1.71% (active) | 75.1% | 76.5% | 122% |
| CCN(CC)CCOCC[C@H]1CC[C@H]2[C@@H]3[C@H](C)Cc4cc(OS(N)(=O)=O)ccc4[C@H]3CC[C@]12C | -87.4% (active) | -61.9% (active) | -24.9% (active) | -96.7% (active) | -85.2% (active) | -88.2% (active) | -90.2% (active) | -99.6% (active) | -78.5% (active) |
| COC(=O)[C@H]1[C@H]2C[C@@H]3c4[nH]c5cc(OC)ccc5c4CCN3C[C@H]2C[C@@H](OC(=O)/C=C/c2cc(OC)c(OC)c(OC)c2)[C@@H]1OC | 93.5% | 101% | 88.6% | 61.6% | 48.6% | 60.5% | 74.2% | 58.9% | 67.6% |
| CCOc1cc(CCNS(=O)(=O)c2ccc(C)cc2)c(C(C)=O)cc1OCC | 89.3% [100 µM] | 81% [100 µM] | 108% [100 µM] | 96.6% [100 µM] | 76.9% [100 µM] | -5.84% [100 µM] (active) | 74.8% [100 µM] | 74.9% [100 µM] | 95.9% [100 µM] |
| CN(C)CCCNc1nn2c(=O)c3ccccc3nc2c2ccccc12 | 54.1% | 53.4% | 61.9% | 47.5% | 19.9% | 23.3% | 24% | 59% | 37.1% |
| Cc1cc(-c2ccccc2)cc(C)n1 | 103% | 102% | 105% | 112% | 112% | 95.4% | 92.7% | 99% | 120% |
| NS(=O)(=O)c1ccc(-n2ncc3c(N/N=C/c4ccccc4)ncnc32)cc1 | 80.6% | 107% | 94.6% | 104% | 66.4% | 87.6% | 52% | 93.2% | 97.5% |
| [N-]=[N+]=NCc1cccc(/C(O)=C/C(=O)C(=O)O)c1 | 85.4% | 86.1% | 93.8% | 94.5% | 104% | 92.7% | 93.6% | 97.3% | 99.6% |
| Cc1cnc2nc(-c3ccc(N(C)C)cc3)cn2c1 | 93.2% | 102% | 110% | 99.5% | 114% | 104% | 95.5% | 91.5% | 120% |
| COc1cnc2c(c1)C(=O)c1c-2n(CCCN2CCC(O)CC2)c(=O)c2cc(F)ccc12 | -19.9% (active) | -83.7% (active) | -3.95% (active) | -20.8% (active) | -44.5% (active) | -7.92% (active) | -77.5% (active) | -45.9% (active) | -10.9% (active) |
| O=C1NC(=S)S/C1=C\c1cc(Br)ccc1O | 84.7% | 91.4% | 92.3% | 81.6% | 102% | 75.7% | 107% | 109% | 95% |
| CCN(CC)c1ccc(C(=C2C=CC(=[N+](CC)Cc3cccc(S(=O)(=O)O)c3)C=C2)c2ccc(N(CC)Cc3cccc(S(=O)(=O)O)c3)cc2)cc1 | 45.2% | 71.3% | 58.3% | 1.01% (active) | 49.1% | 66.3% | -4.01% (active) | 55.9% | 14% |
| N#CC(C#N)C(C#N)C#N | 97.7% | 99.9% | 103% | 90.9% | 105% | 102% | 79% | 101% | 99.3% |
| O=C(Nc1ccccc1OC(=O)c1ccccc1)c1ccccc1 | 70.6% | 104% | 72.3% | 85.2% | 98.1% | 89.5% | 81.3% | 96% | 108% |
| CC(=O)Nc1c(Cl)cc2c(c1Cl)Cc1ccccc1-2 | 91.5% | 90.7% | 106% | 107% | 104% | 87.7% | 92.1% | 108% | 112% |
| O=C(Nc1ccccc1)c1cc(-n2cnc([N+](=O)[O-])c2)cc(-n2cnc([N+](=O)[O-])c2)n1 | 98.6% | 86.2% | 92% | 102% | 119% | 49.7% | 87% | 102% | 97.4% |
| COc1ccc2c(c1)[n+](=O)c(C(=O)/C=C/c1cc(OC)c(OC)c(OC)c1)c(C)n2[O-] | 65.9% | 79.1% | 81.3% | 101% | 44.7% | 63.7% | 74.1% | 70.9% | 58.9% |
| CC(=O)c1ccc(NS(=O)(=O)c2ccc([N+](=O)[O-])cc2)cc1 | 105% | 99.4% | 121% | 87% | 114% | 83.4% | 95.5% | 105% | 106% |
| COc1ccc(NC(=O)[C@@H]2C[C@H]2c2ccccc2)c(C(N)=O)c1 | 91.3% | 101% | 94.2% | 100% | 101% | 94.6% | 97.5% | 106% | 106% |
| COc1cc(Cl)cc(-c2nn(-c3cccc(NC(=O)c4cc(C(F)(F)F)cc(C(F)(F)F)c4)c3)cc2-c2ccncc2)c1 | 72.1% | 76% | 80.3% | 103% | 40.9% | 46.8% | 43.5% | 80.2% | 88.7% |
| CCn1cnc(C[C@H](NC(=O)[C@H](CCCCNC(=O)Nc2cc(C(F)(F)F)cc(C(F)(F)F)c2)NC(=O)Nc2cc(C(F)(F)F)cc(C(F)(F)F)c2)C(=O)OC)c1 | -65.8% [100 µM] (active) | 2.9% [100 µM] (active) | 5.23% [100 µM] (active) | -75.3% [100 µM] (active) | -41.1% [100 µM] (active) | -45.4% [100 µM] (active) | -75.3% [100 µM] (active) | -54.3% [100 µM] (active) | -100% [100 µM] (active) |
| CCN(CC)c1ccc(N=C2C=CC(=O)C=C2NC(C)=O)cc1 | 92.9% | 93.7% | 105% | 107% | 106% | 104% | 100% | 111% | 96.8% |
| Clc1ccc2c(c1)C(Br)c1cc(Cl)cc(Cl)c1-2 (stereo unspecified) | 14.8% | 14.4% | 81.4% | 88.1% | 99.9% | 53.5% | 98.4% | 84.9% | 103% |
| Cc1ccc(-c2c3c(N)c4c(nc3nc3c2c(C)nn3-c2ccccc2)CCC4)cc1 | 66.8% | 92.6% | 89.1% | 95.7% | 5% (active) | 77.9% | 32.9% | 28% | -74.4% (active) |
| COc1cnc2c(c1)C(=O)c1c-2n(CCCN2CCOCC2)c(=O)c2cc(F)ccc12 | -15% (active) | -64.5% (active) | 8.18% (active) | -23% (active) | -32.9% (active) | -13.5% (active) | -29.2% (active) | -60.1% (active) | -8.99% (active) |
| O=C1/C=C/[C@@H](O)[C@@H]2C[C@@H](O)C[C@H]2/C=C/CCC[C@H](CO)O1 | 13.5% | -63.4% (active) | 41.7% | 43.6% | 45.1% | 58.3% | 31.3% | -59.6% (active) | -71.6% (active) |
| OCCCc1n(Cc2ccc3ccccc3c2)c2ccccc2[n+]1Cc1ccc2ccccc2c1 | 19% | 48.5% | 49.9% | 37.5% | 18.4% | -24.3% (active) | 68.4% | 36% | -58.9% (active) |
| COc1ccc2ncccc2c1Cc1c(OC)ccc2ncccc12 | 80.1% | 80% | 96.6% | 65% | 82.4% | 58.1% | 64.5% | 89.1% | 79.9% |
| Oc1ccc(/C=N/Nc2nc3ccccc3s2)c(O)c1 | 56.8% | 45% | 11.9% | 26.7% | 10.9% | 62.8% | 18% | 38.3% | 89.3% |
